TDP1 cell CPT: DT40-hTDP1 cell growth loss with CPT; chicken DT40 Tdp1-/-;hTDP1 cells + 20 nM CPT, ATP luminescence, 48 h; Potency, µM (doses to about 46.2 µM), inactives show top-dose activity change, negative = growth inhibition, hits mostly inhibitors; 420,000 tested, 12% active; further: potency means the concentration at half of the fitted maximal effect; nearly all actives have a fitted effect of over 55% in size
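Cell growth measured by CellTiter-Glo luminescence after a minimum 48 h, 37 C compound exposure with 20 nM CPT in Tdp1-knockout DT40 cells stably expressing hTDP1, seeded 400/well; qHTS titration format.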
DT40 TDP1 no CPT: qHTS for Inhibitors of human tyrosyl-DNA phosphodiesterase 1 (TDP1): qHTS in cells in absence of CPT; DT40 Tdp1-/- hTDP1 cells, no CPT, ATP luminescence, 48 h; Potency, µM (highest dose often 46.2 µM), without a hit: at the top dose activity change, negative = growth inhibition, hits mostly inhibitors; 420,000 tested, 15% active; AID 686978, 2013; further: potency means the concentration at half of the fitted maximal effect; nearly all actives have a fitted effect of over 55% in size
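Readout: luminescence from CellTiter-Glo after 30 min in the dark at RT. Cells: DT40 Tdp1-/- with stable hTDP1, 400/well. Exposure: compounds alone, ≥48 hr, 37 °C.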
LDHA inh: blocks human lactate dehydrogenase A; purified LDHA, NADH/diaphorase-resazurin fluorescence; stronger effect = lower value; activity change, % (values are at about 110 or 230 µM); 480,000 tested, 0.15% active; AID 1347041; in the data active means activity change below about -30%; inconclusive means mostly about -25% to -30%;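 further: plate controls were DMSO wells for no effect and wells without enzyme for full effect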
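LDH5 2 nM; NADH 0.06 mM, pyruvate 0.2 mM; 200 mM Tris pH 7.4, EDTA, Tween-20; 5 min RT. Detection: diaphorase 0.133 mg/mL + resazurin 37 µM, fluorescence ex540/em590 at 0 and 20 min; normalized to enzyme-free and DMSO wells.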
RORgamma inh: ROR gamma (mouse) transcription inhibition; 310,000 tested, 5.4% active; P51450; Drosophila S2 Gal4-RORgamma UAS-luciferase reporter, 20 h; Potency, µM (doses to about 53.6 µM), for the others: top-dose activity change, negative = inhibition, hits mostly inhibitors; AID 2551; further: potency means the concentration at half of the fitted maximal effect; nearly all actives have a fitted effect of over 60% in size
Target sequence (P51450 whole entry, looked up, the tested form may be a part): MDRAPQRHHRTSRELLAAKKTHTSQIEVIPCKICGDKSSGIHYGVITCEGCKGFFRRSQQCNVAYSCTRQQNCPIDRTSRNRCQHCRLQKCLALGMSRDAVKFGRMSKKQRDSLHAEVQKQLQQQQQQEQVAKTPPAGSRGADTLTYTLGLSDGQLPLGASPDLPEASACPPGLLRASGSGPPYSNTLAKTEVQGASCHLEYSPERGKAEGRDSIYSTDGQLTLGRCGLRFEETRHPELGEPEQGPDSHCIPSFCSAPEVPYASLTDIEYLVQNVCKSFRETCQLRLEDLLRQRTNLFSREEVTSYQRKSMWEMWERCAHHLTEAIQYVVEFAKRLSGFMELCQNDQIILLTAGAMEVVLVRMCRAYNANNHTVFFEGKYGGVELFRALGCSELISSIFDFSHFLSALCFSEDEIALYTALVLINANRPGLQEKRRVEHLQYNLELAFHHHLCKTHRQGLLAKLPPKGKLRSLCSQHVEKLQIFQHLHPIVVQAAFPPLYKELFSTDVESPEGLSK
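Stable Schneider cell line, Gal4 DNA-binding domain fused to ROR gamma, UAS-luciferase. Cmpd 1 hr RT → CuSO4 700 uM final → 20 hr RT → luciferase reagent 10 min → luminescence.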
IL1B secr inh: blocks inflammasome-driven IL-1 beta release | activity change, % at 57.5 µM | 360,000 tested, 4.7% active | THP-1 LPS/ATP IL-1B secretion, AlphaLISA, 16 h; stronger effect = lower value | AID 743279; in the data active means activity change below about -50%; inconclusive means mostly about -30% to -49%
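THP-1 cells pretreated 1 hr with compounds (up to 57.5 uM final), then stimulated with LPS (250 ng/mL final) plus ATP (1.25 mM final); secreted IL-1B measured by AlphaLISA after 16 hr, decreased signal indicating inhibition.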
VP16 counter: inhibits Gal4-VP16 luciferase reporter, ROR gamma counter-screen | Drosophila S2 Gal4-VP16 UAS-luciferase, luminescence, 20 h | Potency, µM (series often up to 53.6 µM), inactives show top-dose activity, negative = inhibition, most hits filed as inhibitors | 310,000 tested, 3.5% active | AID 2546;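 further: Gal4-VP16 expression switched on by copper sulfate through the metallothionein promoter; potency means the concentration at half of the fitted maximal effect; nearly all actives have a fitted effect of over 50% in size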
* hit, by the source's call; ? = inconclusive; . = no result shown; [ ] = another dose, or the depositor's remark. Shown are actives, neighbours in structure and some others; about 18% of the full set was active somewhere. Unless noted, the call rests on the fitted dose curve; in most records, active means well fitted curve in the direction sought with a large enough effect; inconclusive means small, poorly fitted or top-dose-only effect, or another doubt; inactive means no such curve, though single readings can be large; an effect the other way counts as inactive or inconclusive. Unless noted, on the % scale 0 is the no-effect control and ±100 the full control effect.

SMILES	TDP1 cell CPT	DT40 TDP1 no CPT	LDHA inh	RORgamma inh	IL1B secr inh	VP16 counter
Cc1ccc(O)c(C2=NNC(O)(C(F)(F)F)C2)c1 (stereo unspecified)	?	?	2.8	0.0%	-9.0	-23.0%
CCN1CCN(c2ccc(S(=O)(=O)N3CCOCC3)cc2NC(=O)/C=C/c2ccc(OC)c(OC)c2)CC1	1.9%	-15.3%	-2.2	.	?	.
COc1ccc(N=C2S/C(=C\c3ccco3)C(=O)N2CC(C)C)cc1	-0.1%	-6.6%	-5.0	8.3%	-9.6	-12.5%
COC(=O)C(C#N)c1nc2ccccc2nc1NCC(C)(C)CN(C)C (stereo unspecified)	.	.	-11.8	.	.	.
COc1cc(N2C(=O)NC3CC2(C)Oc2ccccc23)cc(OC)c1OC (stereo unspecified)	15.7%	7.7%	-6.3	8.1%	23.2	-1.6%
CCc1nc2ccc(C(=O)NCc3ccccc3OC)cn2c1N(CC)Cc1cccc(Br)c1	25.9µM*	?	0.4	.	-21.1	.
Cc1nc(Sc2nnnn2C)c2c3c(sc2n1)CCC3	2.06µM*	1.64µM*	-4.7	-19.0%	-57.2*	-2.4%
O=c1[nH]c(=O)n([C@H]2C[C@H](O)[C@@H](CO)O2)cc1F	3.26µM*	0.0366µM*	-4.4	-28.6%	41.0	-20.1%
O=C(O)C(c1c[nH]c2cc(Br)ccc12)N1CCN(Cc2cccs2)CC1 (stereo unspecified)	.	.	-3.6	.	.	.
COc1ccc(NC(=O)C2CCCN(c3c4c(nc5ncnn35)CCC4)C2)cc1 (stereo unspecified)	14.6µM*	23.1µM*	-9.4	?	-1.0	?
N#CC1(NC(=O)CNc2cccc(Cl)c2F)CCCC1	.	.	5.5	.	.	.
Fc1ccc(/C=N/NC2=Nc3cccc4cccc2c34)cc1	-3.7%	?	-2.3	1.12µM*	-17.4	?
CN(C)c1ccc(N=Nc2nccs2)cc1	-9.2%	?	0.1	.	-16.3	.
CCC(=O)N(CCC1(c2ccc(C)cc2)CCOC(C)(C)C1)Cc1ccccc1 (stereo unspecified)	.	.	-3.9	.	.	.
COCCNC(=O)c1cc2c(=O)n(C)c3ccccc3c2n1C	-10.4%	-14.4%	-0.3	-37.3%	-6.0	-1.1%
CC1(C)CC(=O)C2=C(C1)OC(N)=C(C#N)C2c1ccccc1[N+](=O)[O-] (stereo unspecified)	20.6µM*	?	10.0	15.4%	5.3	-5.1%
O=C(Nc1ccc(N2CCN(C(=O)c3cccs3)CC2)c(Cl)c1)c1cccnc1	?	?	1.0	17.8%	-78.5*	-24.3%
COc1cc(C)nc(NCc2ccccc2)n1	?	?	-8.1	-11.4%	18.1	0.5%
Cc1sc(NC(=O)c2ccccc2F)c(CN2CCCCC2)c1C	20.6µM*	23.1µM*	-2.6	23.0%	-28.2	-6.0%
CCCCNC(=S)NNC(=O)c1nn(C)c(C)c1Cl	-6.3%	-18.2%	1.6	?	-1.0	-9.2%
CC(=O)Nc1ccc(Nc2nc(-c3sc(C)nc3C)cs2)cc1	16.4µM*	?	-9.5	?	-50.4*	-13.0%
O=C(CNC(=S)N(CCCN1CCOCC1)Cc1cccs1)NC1CCCCCCC1	?	16.4µM*	1.5	-13.8%	-53.9*	-2.3%
O=C(Nc1cccc(F)c1)c1cccnc1NCCc1ccccc1	?	?	-2.7	8.6%	-60.1*	?
N#Cc1cccc(NCc2cc(Br)ccc2F)c1	.	.	14.4	.	.	.
CC(C)(C)C(=O)Nc1ccc2c(c1)C(=O)C(=O)c1ccccc1-2	0.708µM*	0.708µM*	52.7	.	.	.
SMILES	TDP1 cell CPT	DT40 TDP1 no CPT	LDHA inh	RORgamma inh	IL1B secr inh	VP16 counter
NC(=O)c1ccccc1NC(=O)/C=C/c1ccccc1	?	20.6µM*	-2.8	-37.2%	-12.2	-14.0%
Cc1cc2oc(C(=O)NCC(c3cccs3)N(C)C)cc(=O)c2cc1Cl (stereo unspecified)	.	.	-4.1	.	.	.
Cc1ccc2cc(CN(CC3CCCO3)S(=O)(=O)c3cccc4nsnc34)c(=O)[nH]c2c1 (stereo unspecified)	?	18.4µM*	-0.1	32.6%	2.4	-5.1%
Cc1nc(CCNC(=O)c2c[nH]c3ccccc23)cs1	.	.	7.7	.	.	.
O=C(NC1CCN(S(=O)(=O)c2cccc(F)c2F)CC1)C1CC1	.	.	5.1	.	.	.
CCN1C(=O)C(O)(CC(=O)c2ccc3c(c2)OCO3)c2ccccc21 (stereo unspecified)	.	.	-11.5	.	.	.
O=S(Cc1ccccc1)Cc1cccc(Cl)c1 (stereo unspecified)	.	.	-9.0	.	.	.
O=C(O)CS(=O)(=O)Cc1cccc(Br)c1	.	.	0.6	.	.	.
CCCn1c(SCc2nc(-c3cccs3)no2)nnc1-c1ccncc1	-25.9%	?	-5.6	12.4%	-1.0	-9.9%[0.365 µM]
O=C(Nc1cccc(C(F)(F)F)c1)c1cccnc1NCCO	-7.1%	4.8%	-2.5	6.8%	30.9	20.3%
COc1ccc(C=C(C(=O)c2ccccc2)C(=O)c2ccccc2)cc1	?	?	1.9	.	-82.5*	.
O=C(Nc1cccc(NC(=O)c2ccc(-c3ccc(Br)cc3)o2)c1)c1ccco1	?	13µM*	0.0	?	84.7	-23.4%
O=C(/C=C\c1ccc(-c2ccccc2)o1)c1ccccc1	?	?	-0.5	13.4%	-91.5*	-26.2%
CCN(CC)CCNC(=O)c1nc2ccccc2c(=O)[nH]1	.	.	1.5	.	.	.
Cc1csc(NC(=O)Cc2ccc3ccccc3c2)n1	.	.	4.2	.	.	.
Cc1ccsc1C=Nc1ccc(O)cc1	?	?	31.4	10µM*	-99.1*	?
COCCC(=O)N1CCc2ccc(NC(=O)c3ccc(C(F)(F)F)cc3)cc2C1	?	?	-4.5	12.3%	0.0	-6.2%
C#Cc1ccc([C@@H]2C=C(C(=O)N3CCN(Cc4ccccc4)CC3)O[C@H](OCCCCO)C2)cc1	.	.	.	?	.	2.4%
